Several values for one entry are separate records, joined by “and”; a condition that tells them apart may be missing. Identical values can stand only once. Like-named read-outs stand apart in the source and are kept apart here.
Columns and labels:
[1] = system: AKT3; settings: concentration: 1 μM, replicates: in singlicate, n = 1
[2] = system: ALK; settings: concentration: 1 μM, replicates: in singlicate; n = 1
[3] = system: T1, AMPK-alpha1; settings: concentration: 1 μM, replicates: in singlicate, n = 1
T1 construct: gene PRKAA1

[4] = system: T2, AMPK-alpha2; settings: concentration: 1 μM, replicates: in singlicate; n = 1
T2 construct: gene PRKAA2

[5] = system: ANKK1; settings: concentration: 1 μM, replicates: in singlicate, n = 1
[6] = system: T3, ARK5; settings: concentration: 1 μM, replicates: in singlicate, n = 1
T3 construct: gene NUAK1

[7] = system: T4, ASK1; settings: concentration: 1 μM, replicates: in singlicate, n = 1
T4 construct: gene MAP3K5

[8] = system: T5, ASK2; settings: concentration: 1 μM, replicates: in singlicate, n = 1
T5 construct: gene MAP3K6

[9] = system: AURKA; settings: concentration: 1 μM, replicates: in singlicate, n = 1
[10] = system: AURKB; settings: concentration: 1 μM, replicates: in singlicate, n = 1
[11] = system: AURKC; settings: concentration: 1 μM, replicates: in singlicate; n = 1
[12] = system: AXL; settings: concentration: 1 μM, replicates: in singlicate, n = 1
[13] = system: T6, BIKE; settings: concentration: 1 μM, replicates: in singlicate, n = 1
T6 construct: gene BMP2K

[14] = system: BLK; settings: concentration: 1 μM, replicates: in singlicate; n = 1
[15] = system: BMPR1A; settings: concentration: 1 μM, replicates: in singlicate; n = 1
[16] = system: BMPR1B; settings: concentration: 1 μM, replicates: in singlicate, n = 1
[17] = system: BMPR2; settings: concentration: 1 μM, replicates: in singlicate, n = 1
[18] = system: BMX; settings: concentration: 1 μM, replicates: in singlicate, n = 1
[19] = system: BRAF; settings: concentration: 1 μM, replicates: in singlicate, n = 1
[20] = system: T7, BRK; settings: concentration: 1 μM, replicates: in singlicate, n = 1
T7 construct: gene PTK6
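Further: KINOMEscan kinase panel screen.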

Cc1ccc(O)cc1Nc1cc(C(F)(F)F)nc2ccc(-c3ccncc3)cc12 [GW630823]
%Inh [1]: 0% | %Inh [2]: 0% | %Inh [3]: 0% | %Inh [4]: 0% | %Inh [5]: 0% | %Inh [6]: 0% | %Inh [7]: 30% | %Inh [8]: 0% | %Inh [9]: 0% | %Inh [10]: 0% | %Inh [11]: 5% | %Inh [12]: 0% | %Inh [13]: 7% | %Inh [14]: 12% | %Inh [15]: 0% | %Inh [16]: 0% | %Inh [17]: 0% | %Inh [18]: 17% | %Inh [19]: 0% | %Inh [20]: 11%

Cn1ccc2ncnc(Nc3ccc(Oc4cccc(Cl)c4)c(Cl)c3)c21
%Inh [1]: 0% | %Inh [2]: 0% | %Inh [3]: 18% | %Inh [4]: 20% | %Inh [5]: 0% | %Inh [6]: 22% | %Inh [7]: 0% | %Inh [8]: 11% | %Inh [9]: 0% | %Inh [10]: 33% | %Inh [11]: 0% | %Inh [12]: 0% | %Inh [13]: 0% | %Inh [14]: 14% | %Inh [15]: 22% | %Inh [16]: 0% | %Inh [17]: 29% | %Inh [18]: 13% | %Inh [19]: 0% | %Inh [20]: 17%

O=C(Nc1ccccc1)Nc1ccc(Oc2ccc3nccn3n2)cc1
%Inh [1]: 10% | %Inh [2]: 0% | %Inh [3]: 25% | %Inh [4]: 0% | %Inh [5]: 0% | %Inh [6]: 0% | %Inh [7]: 8% | %Inh [8]: 0% | %Inh [9]: 0% | %Inh [10]: 68% | %Inh [11]: 16% | %Inh [12]: 0% | %Inh [13]: 0% | %Inh [14]: 13% | %Inh [15]: 18% | %Inh [16]: 6% | %Inh [17]: 0% | %Inh [18]: 8% | %Inh [19]: 0% | %Inh [20]: 0%

Nc1nc(-c2ccccn2)c(-c2ccnc3ccccc23)s1 [GW548057]
%Inh [1]: 0% | %Inh [2]: 17% | %Inh [3]: 14% | %Inh [4]: 1% | %Inh [5]: 20% | %Inh [6]: 24% | %Inh [7]: 2% | %Inh [8]: 0% | %Inh [9]: 17% | %Inh [10]: 0% | %Inh [11]: 25% | %Inh [12]: 8% | %Inh [13]: 33% | %Inh [14]: 9% | %Inh [15]: 0% | %Inh [16]: 35% | %Inh [17]: 32% | %Inh [18]: 9% | %Inh [19]: 0% | %Inh [20]: 1%

Fc1cccc(COc2ccc(Nc3ncnc4sc(-c5ccc[nH]5)cc34)cc2Cl)c1 [GW707818]
%Inh [1]: 0% | %Inh [2]: 0% | %Inh [3]: 10% | %Inh [4]: 36% | %Inh [5]: 12% | %Inh [6]: 6% | %Inh [7]: 21% | %Inh [8]: 0% | %Inh [9]: 6% | %Inh [10]: 0% | %Inh [11]: 9% | %Inh [12]: 0% | %Inh [13]: 24% | %Inh [14]: 0% | %Inh [15]: 25% | %Inh [16]: 0% | %Inh [17]: 1% | %Inh [18]: 6% | %Inh [19]: 0% | %Inh [20]: 0%

COc1ccc(-c2nc3n(c2-c2ccncc2)CCC3)cc1 [SKF-104493]
%Inh ([1]; 1 µM): 19% and 0% | %Inh [2]: 0% | %Inh ([3]; 1 µM): 11% and 9% | %Inh [4]: 0% | %Inh ([5]; 1 µM): 0% and 16% | %Inh ([6]; 1 µM): 0% and 12% | %Inh ([7]; 1 µM): 0% and 2% | %Inh ([8]; 1 µM): 30% and 6% | %Inh ([9]; 1 µM): 16% and 23% | %Inh ([10]; 1 µM): 23% and 7% | %Inh [11]: 0% | %Inh ([12]; 1 µM): 14% and 0% | %Inh ([13]; 1 µM): 10% and 0% | %Inh [14]: 0% | %Inh [15]: 0% | %Inh ([16]; 1 µM): 0% and 1% | %Inh ([17]; 1 µM): 39% and 2% | %Inh ([18]; 1 µM): 0% and 11% | %Inh ([19]; 1 µM): 23% and 0% | %Inh ([20]; 1 µM): 2% and 0%

Fc1cccc(COc2ccc(Nc3ncnc4cc[nH]c34)cc2Cl)c1
%Inh [1]: 0% | %Inh [2]: 0% | %Inh [3]: 4% | %Inh [4]: 0% | %Inh [5]: 40% | %Inh [6]: 11% | %Inh [7]: 11% | %Inh [8]: 0% | %Inh [9]: 16% | %Inh [10]: 24% | %Inh [11]: 8% | %Inh [12]: 16% | %Inh [13]: 9% | %Inh [14]: 1% | %Inh [15]: 21% | %Inh [16]: 16% | %Inh [17]: 15% | %Inh [18]: 6% | %Inh [19]: 0% | %Inh [20]: 11%

Fc1ccc(-c2ncn(CCCNCc3ccccc3)c2-c2ccncc2)cc1
%Inh [1]: 0% | %Inh [2]: 0% | %Inh [3]: 22% | %Inh [4]: 0% | %Inh [5]: 0% | %Inh [6]: 0% | %Inh [7]: 11% | %Inh [8]: 1% | %Inh [9]: 19% | %Inh [10]: 8% | %Inh [11]: 0% | %Inh [12]: 18% | %Inh [13]: 0% | %Inh [14]: 7% | %Inh [15]: 13% | %Inh [16]: 24% | %Inh [17]: 16% | %Inh [18]: 7% | %Inh [19]: 16% | %Inh [20]: 3%

Cc1ccc(C)c(NC(=O)NCCNc2ccnc(Nc3ccc(F)cc3)n2)c1 [GSK1379878]
%Inh [1]: 0% | %Inh [2]: 2% | %Inh [3]: 10% | %Inh [4]: 0% | %Inh [5]: 5% | %Inh [6]: 0% | %Inh [7]: 0% | %Inh [8]: 0% | %Inh [9]: 7% | %Inh [10]: 0% | %Inh [11]: 15% | %Inh [12]: 0% | %Inh [13]: 20% | %Inh [14]: 33% | %Inh [15]: 0% | %Inh [16]: 0% | %Inh [17]: 0% | %Inh [18]: 0% | %Inh [19]: 0% | %Inh [20]: 1%

O=C(Nc1ccccc1F)NC1CCN(c2ccnc(Nc3ccc(F)cc3)n2)C1 (stereo not shown) [GSK1379722]
%Inh [1]: 0% | %Inh [2]: 26% | %Inh [3]: 2% | %Inh [4]: 21% | %Inh [5]: 0% | %Inh [6]: 12% | %Inh [7]: 8% | %Inh [8]: 16% | %Inh [9]: 0% | %Inh [10]: 38% | %Inh [11]: 30% | %Inh [12]: 0% | %Inh [13]: 8% | %Inh [14]: 16% | %Inh [15]: 0% | %Inh [16]: 0% | %Inh [17]: 13% | %Inh [18]: 7% | %Inh [19]: 7% | %Inh [20]: 5%

Cl.Cn1ccc(-c2cccc(Nc3ccnc4cc(-c5nccs5)ccc34)c2)n1 [GW525701]
%Inh [1]: 0% | %Inh [2]: 28% | %Inh [3]: 0% | %Inh [4]: 14% | %Inh [5]: 8% | %Inh [6]: 0% | %Inh [7]: 9% | %Inh [8]: 0% | %Inh [9]: 0% | %Inh [10]: 28% | %Inh [11]: 0% | %Inh [12]: 0% | %Inh [13]: 0% | %Inh [14]: 15% | %Inh [15]: 0% | %Inh [16]: 0% | %Inh [17]: 16% | %Inh [18]: 0% | %Inh [19]: 0% | %Inh [20]: 5%

From publication PMC5540273 (PLoS ONE, 2017)
